mIDH1 inhibitor: inhibitors of human mutant IDH1 R132H | O75874 | IDH1-R132H enzyme, NADPH consumption, diaphorase/resazurin fluorescence | Potency, µM (doses to about 76.6 µM), most hits filed as inhibitors | 0.093% of 390,000 active | AID 602179; also: nearly all actives have a fitted effect of over 65% in size
Target sequence (O75874 whole entry R132H, stated change not applied): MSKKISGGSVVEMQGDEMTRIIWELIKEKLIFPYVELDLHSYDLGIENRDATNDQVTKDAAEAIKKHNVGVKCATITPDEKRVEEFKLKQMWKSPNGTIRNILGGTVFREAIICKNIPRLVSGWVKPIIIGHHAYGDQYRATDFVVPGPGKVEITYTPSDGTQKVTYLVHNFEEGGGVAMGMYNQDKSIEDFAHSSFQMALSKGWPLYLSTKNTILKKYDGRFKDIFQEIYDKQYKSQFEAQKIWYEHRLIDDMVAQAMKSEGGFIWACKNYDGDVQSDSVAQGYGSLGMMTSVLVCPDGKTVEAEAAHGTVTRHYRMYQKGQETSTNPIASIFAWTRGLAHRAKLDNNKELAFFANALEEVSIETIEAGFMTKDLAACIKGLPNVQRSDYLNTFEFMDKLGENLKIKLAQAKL
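IDH1-R132H (0.5 ug/mL dispensed) in pH 7.5 Tris buffer was preincubated 30 min with compound, then given a substrate mix of 0.016 mM NADPH and 2 mM alpha-KG for 80 min at room temperature; remaining NADPH was read by diaphorase/resazurin fluorescence.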
Pin1 inhibitor: human Pin1 inhibition | Pin1 FP peptide displacement, HiFluor488, 10 min | Q13526 | 0.009% of 390,000 active | Potency, µM (highest dose often 115 µM), usual class: inhibitors; active = well fitted inhibition curve with a large enough effect in the polarisation, with a control signal flat, not every such curve was filed as active; inconclusive = small, poorly fitted or top-dose-only effect, or effect the other way, or a change in a side signal; inactive = no such curve, though single readings can be large or run the other way; the % refers to the polarisation
Target sequence (Q13526 whole entry, looked up): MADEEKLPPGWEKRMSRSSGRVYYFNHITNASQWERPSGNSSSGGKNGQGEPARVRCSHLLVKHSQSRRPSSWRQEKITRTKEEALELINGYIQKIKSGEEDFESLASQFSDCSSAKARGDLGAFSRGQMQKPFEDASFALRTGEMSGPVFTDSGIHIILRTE
Vif-A3F inh: blocks the Vif interaction with APOBEC3F; Potency, µM (doses to about 46.1 µM); AID 602313; 0.2% of 390,000 active; HeLa A3F-eYFP + Vif (tagged APOBEC3F with the HIV-1 protein that degrades it), YFP fluorescence increase; also: nearly all actives have a fitted effect of over 65% in size
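Fluorescence increase (Ex 488/Em 500-530) after overnight compound treatment at 37 deg C flags inhibition of Vif-driven A3F-eYFP loss in stable HeLa A3F-eYFP/Vif cells seeded overnight beforehand.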
Vif-A3G inh: inhibitors of Vif-APOBEC3G interaction; 0.076% of 410,000 active; HeLa A3G-eYFP + Vif (tagged APOBEC3G with the HIV-1 protein that degrades it), YFP fluorescence, overnight; Q9HC16; AID 602310; Potency, µM (doses to about 46.1 µM), hits mostly inhibitors; also: nearly all actives have a fitted effect of over 60% in size
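Read-out is eYFP fluorescence (Ex 488/Em 500-530) from Vif-expressing HeLa A3G-eYFP cells; more signal means A3G escaped Vif-mediated degradation. Cells plated overnight, compound pinned in, incubated overnight at 37 deg C.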
PGK inhibitor: blocks T. brucei phosphoglycerate kinase. PGK/GAPDH coupled, Kinase-Glo luminescence, 60 min. P07378. Potency, µM (doses to about 57.5 µM), hits mostly inhibitors. AID 602233. 0.043% of 380,000 active; also: nearly all actives have a fitted effect of over 60% in size
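Luminescent ATP detection (Kinase-Glo Plus) follows a 60-minute room-temperature incubation, with wells lacking PGK as controls. Buffer: 100 mM TEA (pH 7.6), 5 mM MgCl2, 0.01% Tween-20. Coupling enzyme GAPDH (100 nM final) supplies unstable 1,3-BPG in-well.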
LDHA inh: LDHA (human) enzyme inhibition; 0.15% of 480,000 active; activity change, % (values are at about 110 or 230 µM); purified LDHA, NADH/diaphorase-resazurin fluorescence; hits give low values; P00338; in the data active = activity change below about -30%; inconclusive = mostly about -25% to -30%
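LDH5 2 nM; NADH 0.06 mM, pyruvate 0.2 mM; 200 mM Tris pH 7.4, EDTA, Tween-20; 5 min RT. Detection: diaphorase 0.133 mg/mL + resazurin 37 µM, fluorescence ex540/em590 at 0 and 20 min; normalized to enzyme-free and DMSO wells.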
IDH1 autofl: autofluorescence interference, mutant IDH1 hit counter-screen; shares compounds with mIDH1 inhibitor; Resorufin detection reagent fluorescence interference, cell-free; inhibition of signal, % at 51.2 µM; 750 tested, under 10 active
WT IDH1 inh: wild-type IDH1 (human) inhibition counterscreen. shares compounds with mIDH1 inhibitor. WT IDH1 enzyme, NADPH diaphorase/resazurin fluorescence. Potency, µM (top dose mostly 115 µM), actives largely listed as inhibitors. 9% of 750 active. AID 623995; also: nearly all actives have a fitted effect of over 55% in size
Target sequence (O75874 whole entry, looked up): as the sequence (O75874 whole entry R132H, stated change not applied) above, with H132R counted along it
mIDH1 confirm: mutant IDH1 (human) inhibition, confirmed | Potency, µM (titrated, usually from 76.6 µM), hits mostly inhibitors | AID 624002 | 83% of 750 active | IDH1 R132H enzyme, NADPH diaphorase/resazurin fluorescence | shares compounds with mIDH1 inhibitor; also: nearly all actives have a fitted effect of over 50% in size
Of the large screens only hits and unclear results are named; the others gave an inactive call (follow-up assays come after a bar, where shown). In the library only some 0.49% were active in any assay of this set; here they are far more common. Unless noted, calls follow the shape of the dose curve; as a rule, active = well fitted curve in the direction sought with a large enough effect; inconclusive = small, poorly fitted or top-dose-only effect, or another doubt; inactive = no such curve, though single readings can be large; an effect the other way counts as inactive or inconclusive.

Cn1cccc1C(C(=O)NC1CCCCC1)N(C(=O)Cc1cccs1)c1ccc2c(c1)OCO2 (configuration not stated)	mIDH1 inhibitor inconclusive | IDH1 autofl inactive | WT IDH1 inh inactive | mIDH1 confirm 11.2µM
Cc1cc(C)nc(N/N=C/C2=C(N3CCOCC3)C(=C/c3ccccc3)/CC2)n1	mIDH1 inhibitor 29.3µM | IDH1 autofl inactive | WT IDH1 inh inactive | mIDH1 confirm 20µM
CCn1c(=O)c2cc(C(=O)N(C)c3cc(C)ccc3OC)sc2c2ccccc21	mIDH1 inhibitor inconclusive, Pin1 inhibitor inconclusive | IDH1 autofl inactive | WT IDH1 inh inactive | mIDH1 confirm 31.6µM
COc1ccc(-c2nc(C)c(C(=O)N3CCN(C(C#N)c4ccc(F)cc4)CC3)s2)cc1 (configuration not stated)	none (no result: mIDH1 inhibitor, Pin1 inhibitor, Vif-A3F inh, Vif-A3G inh, PGK inhibitor)
O=c1c(CO)cc(CO)cc(CO)c1O	Pin1 inhibitor inconclusive
Cc1ccc(C(C(=O)NC2CCCC2)N(C(=O)Cc2cccs2)c2ccc(C)c(C)c2)o1 (configuration not stated)	mIDH1 inhibitor 5.21µM | IDH1 autofl inactive | WT IDH1 inh inactive | mIDH1 confirm 4.47µM
COc1ccc(N(C(=O)Cn2cnc3ccccc32)C(C(=O)NC2CCCCC2)c2ccccc2)cc1 (configuration not stated)	mIDH1 inhibitor 9.27µM | IDH1 autofl inactive | WT IDH1 inh inactive | mIDH1 confirm 2.82µM
COc1ccc(S(=O)(=O)N=Nc2c(O)[nH]c3ccccc23)cc1	mIDH1 inhibitor 52.1µM | IDH1 autofl inactive | WT IDH1 inh inactive | mIDH1 confirm inconclusive
COc1cccc(Nc2nc3c(S(=O)(=O)c4cc(C)ccc4C)nnn3c3ccsc23)c1	mIDH1 inhibitor inconclusive | IDH1 autofl inactive | WT IDH1 inh inactive | mIDH1 confirm inconclusive
CCNc1nc(-c2ccc(NC(C)=O)cc2)cs1	none (no result: mIDH1 inhibitor, Pin1 inhibitor, Vif-A3F inh, Vif-A3G inh, PGK inhibitor)
COc1cc(/C=C2/S/C(=N/S(=O)(=O)c3ccccc3)NC2=O)c([N+](=O)[O-])cc1OC	Pin1 inhibitor inconclusive
Cc1ccc(N(C(=O)c2ccco2)C(C(=O)NC2CCCC2)c2ccco2)c(C)c1 (configuration not stated)	mIDH1 inhibitor inconclusive | IDH1 autofl inactive | WT IDH1 inh inactive | mIDH1 confirm 20µM
Cc1cc(C)cc(N(C(=O)c2ccco2)C(C(=O)NC2CCCC2)c2ccncc2)c1 (configuration not stated)	mIDH1 inhibitor inconclusive | IDH1 autofl inactive | WT IDH1 inh inactive | mIDH1 confirm 44.7µM
COc1ccc(N(C(=O)Cc2cccs2)C(C(=O)NC2CCCCC2)c2cccn2C)cc1 (configuration not stated)	mIDH1 inhibitor inconclusive | IDH1 autofl inactive | WT IDH1 inh inactive | mIDH1 confirm 39.8µM
Cc1ccc(C(C(=O)NC2CCCC2)N(C(=O)Cc2cccs2)c2ccc3c(c2)OCCO3)cc1 (configuration not stated)	mIDH1 inhibitor inconclusive
CCn1c(=O)c2cc(C(=O)N(C)c3ccccc3F)sc2c2ccccc21	mIDH1 inhibitor inconclusive | IDH1 autofl inactive | WT IDH1 inh inactive | mIDH1 confirm 28.2µM
Cc1nc2ccc(C(=O)NCc3ccccn3)cc2nc1C	none (no result: mIDH1 inhibitor, Pin1 inhibitor, Vif-A3F inh, Vif-A3G inh, PGK inhibitor)
O=C(NC1CCCC1)C(c1ccncc1)N(C(=O)c1ccco1)c1ccc(F)c(Cl)c1 (configuration not stated)	mIDH1 inhibitor inconclusive | IDH1 autofl inactive | WT IDH1 inh inactive | mIDH1 confirm 39.8µM
COc1cc2cnc(-c3ccccc3)c(-c3ccc(C#N)cc3)c2cc1OC	mIDH1 inhibitor 31.6µM | IDH1 autofl inactive | WT IDH1 inh inconclusive | mIDH1 confirm 8.91µM
O=C(NC1CCCC1)C(c1ccc(F)cc1)N(C(=O)Cc1cccs1)c1ccc2c(c1)OCCO2 (configuration not stated)	mIDH1 inhibitor 10.4µM | IDH1 autofl inactive | WT IDH1 inh inactive | mIDH1 confirm 6.31µM
CCn1c(C)c(/C=C/c2cc[n+](C)cc2)c2cc(C)ccc21	none (no result: mIDH1 inhibitor, Pin1 inhibitor, Vif-A3F inh, Vif-A3G inh, PGK inhibitor)
Cc1ccc(C)c(N(C(=O)Cc2cccs2)C(C(=O)NC2CCCC2)c2ccc(C)o2)c1 (configuration not stated)	none
c1ccc(CCc2nnc(CC3CCCCC3)s2)cc1	none (no result: mIDH1 inhibitor, Pin1 inhibitor, Vif-A3F inh, Vif-A3G inh, PGK inhibitor)
O=C(Nc1nnc(-c2ccc3c(c2)CCCC3)o1)c1ccc(Cl)cc1Cl	none
Cc1ccc(S(=O)(=O)N=Nc2c(O)[nH]c3ccccc23)cc1C	mIDH1 inhibitor 46.5µM, LDHA inh -36.1 | IDH1 autofl inactive | WT IDH1 inh inactive | mIDH1 confirm 44.7µM
C=CCn1c(SCCCc2ccccc2)nc2c1c(=O)n(C)c(=O)n2C	none (no result: mIDH1 inhibitor, Pin1 inhibitor, Vif-A3F inh, Vif-A3G inh, PGK inhibitor)
CC1=C(C#N)c2nc(N)c(C#N)c(C)c2/C1=C\c1ccc(-c2ccccc2C(=O)O)o1	mIDH1 inhibitor inconclusive (no result: Pin1 inhibitor) | IDH1 autofl inactive | WT IDH1 inh 25.1µM | mIDH1 confirm 35.5µM
O=[N+]([O-])c1ccccc1S(=O)(=O)Nc1cccc(-n2cccn2)c1	none (no result: mIDH1 inhibitor, Pin1 inhibitor, Vif-A3F inh, Vif-A3G inh, PGK inhibitor)
COc1cc2cnc(-c3ccsc3)c(-c3ccc(F)cc3)c2cc1OC	mIDH1 inhibitor inconclusive | IDH1 autofl inactive | WT IDH1 inh inactive | mIDH1 confirm 25.1µM
CC(C)C(NC(=O)c1nn(C)c(=O)c2ccccc12)c1ccc2c(c1)OCCCO2 (configuration not stated)	none (no result: mIDH1 inhibitor, Pin1 inhibitor, Vif-A3F inh, Vif-A3G inh, PGK inhibitor)
COc1ccc(C2CCCN2Cc2coc(-c3ccc(C)cc3C)n2)cc1 (configuration not stated)	none (no result: mIDH1 inhibitor, Pin1 inhibitor, Vif-A3F inh, Vif-A3G inh, PGK inhibitor)
CNC(=O)c1nn(CC(=O)N(CCc2ccccc2)Cc2ccccc2)c(=O)c2ccccc12	none (no result: mIDH1 inhibitor, Pin1 inhibitor, Vif-A3F inh, Vif-A3G inh, PGK inhibitor)
COc1ccc(N(C(=O)c2ccco2)C(C(=O)NC2CCCC2)c2cccs2)cc1 (configuration not stated)	mIDH1 inhibitor inconclusive | IDH1 autofl inactive | WT IDH1 inh inactive | mIDH1 confirm inconclusive

Compound activity: PubChem, National Center for Advancing Translational Sciences (NCATS)
